The subject of test [1] is Human papillomavirus type 1a protein E7 (residues 44-93). The test is described as follows: HPV1a E7 fragment binders on microarrays, primary screen, biochemical, small-molecule microarray, residues 44-93, 635 nm fluorescence (AID 1108).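 Also: E7 fragment applied at 1 µg/mL in TBST for 1 h at 4 C; score combines spot fluorescence with its signal to noise ratio.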 As to conditions: small-molecule microarray binding, fluorescence 635 nm; higher = more signal.
A short description of test [2]: modulators of HCV replicon luciferase signal, primary screen, HCV replication inhibitor project, Huh7 cells, luciferase reporter (AID 1109).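 Also: huh7 hepatoma cells harbouring a luciferase neomycin HCV replicon reporter; luciferase luminescence as measure of HCV replicon replication; test concentration not given here.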 As to conditions: 48 h, higher = more signal. In general terms: Replicon systems follow genome replication, usually without infectious particles.
For test [3], the target named is Left-right determination factor 2 (Homo sapiens) (UniProt O00292). The test is described as follows: LEFTY2 binders on small-molecule microarrays, primary screen, biochemical, small-molecule microarray, 635 nm fluorescence scan (AID 1110). The following applies: LEFTY2 binding, higher = more signal.
Test [4] addresses Calmodulin-1 (Homo sapiens) (UniProt P0DP23). Briefly: CALM1 binders on microarrays, EGTA buffer, profiling panel, biochemical, small-molecule microarray, Cy5-labelled CALM1 (AID 1111).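 Also: labelled calmodulin applied in Tris saline Tween buffer holding calcium plus EGTA and DTT.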 The following applies: Cy5-CALM1 binding fluorescence, higher = more signal.
The target is the same in test [5]. Briefly: calcium-bound CALM1 binders on microarrays, profiling panel, artefact control for SMM control-protein annotation, biochemical, small-molecule microarray, Cy5-labelled CALM1, plus calcium (AID 1112).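 Also: score merges spot fluorescence with signal to noise from triplicate slides.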 As to conditions: Cy5-CALM1 binding fluorescence, higher = more signal.
Test [6] in a line: small-molecule microarray binders of probe aWnt5a, primary screen, biochemical, biotinylated probe, 635/667 nm fluorescence (AID 1113).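 Also: score merges 667 nm fluorescence intensity with signal-to-noise per printed feature.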 As to conditions: higher = more signal.
The nature of test [7]: small-molecule microarray binders of probe aShh, primary screen, biochemical, biotinylated probe, 635/667 nm fluorescence (AID 1114).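 Also: probe is biotin-labelled aShh protein from a stem cell growth factor screen; measures binding of labelled protein to compounds printed on the slide; score merges feature fluorescence at 667 nm with signal-to-noise.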 As to conditions: higher = more signal.
A short description of test [8]: small-molecule microarray binders of probe aNog, primary screen, biochemical, biotinylated probe, 635/667 nm fluorescence (AID 1115).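 Also: probe is biotinylated aNog protein used at 0.15 µg/mL for 1 h at 4 C; z-score combines 667 nm fluorescence of each spot with its signal to noise.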 As to conditions: higher = more signal.
Test [9] concerns the target Torsin-1A-interacting protein 1 (Homo sapiens) (UniProt Q5JTV8). The test is described as follows: LAP1 binders from COS7 cell lysate, primary screen, small-molecule microarray, 635/667 nm fluorescence (AID 1116). As to conditions: COS7-hLAP1 lysate binding, 635 nm fluorescence, higher = more signal.
Test [10] addresses Alpha-bungarotoxin (Bungarus multicinctus) (UniProt P60615). Briefly: alpha-bungarotoxin binders on microarray, profiling panel, artefact control for SMM control protein annotation, biochemical, small-molecule microarray, Alexa647 label, 635/667 nm fluorescence (AID 1117). The following applies: alpha-BTX-A647 binding fluorescence, higher = more signal.
Another test concerns the target Albumin (Bos taurus) (UniProt P02769). The test is described as follows: bovine serum albumin binders on microarray, profiling panel, artefact control for SMM control protein annotation, biochemical, small-molecule microarray, Alexa647 label, 635/667 nm fluorescence (AID 1118).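 Also: score merges 667 nm emission intensity and signal-to-noise per printed compound spot.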 The following applies: BSA-A647 binding, fluorescence 635 nm, higher = more signal.
Test [11] is described as follows: small-molecule microarray binders of probe aXIP, primary screen, biochemical, NeuroSMM set, 635/667 nm fluorescence (AID 1119).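 Also: probe is the protein aXip251-270 applied at 1 µg/mL to compound-printed slides; binding of probe to printed compounds measured as 667 nm fluorescence plus signal to noise.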 The following applies: higher = more signal, called active from +8 up or from −8 down.
Test [12] can be described thus: small-molecule binders of probe aNOTCH3, primary screen, biochemical, small-molecule microarray, 635/667 nm fluorescence (AID 1120).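 Also: probe is a biotin-tagged antibody raised against NOTCH3 rather than NOTCH3 protein; score merges spot fluorescence near 667 nm with spot signal to noise.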 As to conditions: higher = more signal.
Test [13] is described as follows: small-molecule binders of probe aNOTCH2, primary screen, biochemical, small-molecule microarray, 635/667 nm fluorescence (AID 1121).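 Also: score merges feature fluorescence read at 667 nm with its signal to noise.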 The following applies: higher = more signal.
Test [14] concerns the target Carbonic anhydrase 2 (Homo sapiens) (UniProt P00918). Briefly: CAII small-molecule binders, profiling panel, biochemical, small-molecule microarray, Alexa647-labelled CAII (AID 1122). As to conditions: CAII-A647 binding fluorescence, higher = more signal.
Test [15] in a line: COS7 lysate on small-molecule microarray, probe aHis, 635 nm (AID 1123).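 Also: z-score combines 667nm fluorescence intensity with signal-to-noise per printed compound spot.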 The following applies: COS7 cell lysate, fluorescence, higher = more signal.
Test [16] in a line: compound binding in COS7 lysate, probe aLAP1, primary screen, cell lysate, small-molecule microarray (AID 1124).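 Also: lysate comes from COS7 cells expressing LAP1 and is applied at 0.3 µg/mL; score merges spot fluorescence near 667 nm with signal-to-noise over triplicate slides.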 The following applies: probe aLAP1, fluorescence, higher = more signal.
The test system of a further test is Sam68 (KHDRBS1). Briefly: Sam68 small-molecule binders, primary screen, biochemical, small-molecule microarray, 635 nm fluorescence (AID 1125).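 Also: score merges 667 nm channel intensity with signal to noise over triplicate slides.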 The following applies: small-molecule microarray binding, higher = more signal.
In test [17] the test system is Chordin-like protein 2 (CHRDL2). Briefly: CHRDL2 small-molecule binders, primary screen, biochemical, small-molecule microarray, 635 nm fluorescence (AID 1126).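 Also: printed compound slides probed with Chrdl2 protein at 4 µg/mL for 1 h at 4 C; score merges 667 nm emission intensity with signal to noise over three replicate slides.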 The following applies: small-molecule microarray binding, fluorescence 635 nm; higher = more signal.
Test [18] concerns the target Concanavalin-A (Canavalia ensiformis) (UniProt P02866). Briefly: ConA small-molecule binders, primary screen, artefact control for SMM control protein annotation, biochemical, small-molecule microarray, Alexa647 label, 635 nm (AID 1127).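 Also: z combines 667 nm emission intensity with signal-to-noise across three replicate slides.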 The following applies: ConA-A647 binding fluorescence, higher = more signal.

Active and inactive are the calls of the source.

Chain of Albumin (Bos taurus) (P02769 whole entry, looked up): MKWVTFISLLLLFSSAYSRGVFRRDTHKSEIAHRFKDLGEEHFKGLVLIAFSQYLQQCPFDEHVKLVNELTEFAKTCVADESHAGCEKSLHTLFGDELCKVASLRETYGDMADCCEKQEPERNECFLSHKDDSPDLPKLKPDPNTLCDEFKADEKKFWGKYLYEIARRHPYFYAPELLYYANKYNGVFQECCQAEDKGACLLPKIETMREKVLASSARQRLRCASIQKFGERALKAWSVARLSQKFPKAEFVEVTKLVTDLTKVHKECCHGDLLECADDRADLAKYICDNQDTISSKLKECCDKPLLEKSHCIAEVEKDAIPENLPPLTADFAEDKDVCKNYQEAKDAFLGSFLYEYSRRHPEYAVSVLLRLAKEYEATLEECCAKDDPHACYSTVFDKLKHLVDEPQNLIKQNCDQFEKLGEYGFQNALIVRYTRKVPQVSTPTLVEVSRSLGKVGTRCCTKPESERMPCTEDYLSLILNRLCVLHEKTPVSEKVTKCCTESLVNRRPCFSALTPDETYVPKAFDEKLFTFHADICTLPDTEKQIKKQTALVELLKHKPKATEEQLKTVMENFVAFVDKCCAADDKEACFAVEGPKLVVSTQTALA
Chain of Torsin-1A-interacting protein 1 (Homo sapiens) (Q5JTV8 whole entry, looked up): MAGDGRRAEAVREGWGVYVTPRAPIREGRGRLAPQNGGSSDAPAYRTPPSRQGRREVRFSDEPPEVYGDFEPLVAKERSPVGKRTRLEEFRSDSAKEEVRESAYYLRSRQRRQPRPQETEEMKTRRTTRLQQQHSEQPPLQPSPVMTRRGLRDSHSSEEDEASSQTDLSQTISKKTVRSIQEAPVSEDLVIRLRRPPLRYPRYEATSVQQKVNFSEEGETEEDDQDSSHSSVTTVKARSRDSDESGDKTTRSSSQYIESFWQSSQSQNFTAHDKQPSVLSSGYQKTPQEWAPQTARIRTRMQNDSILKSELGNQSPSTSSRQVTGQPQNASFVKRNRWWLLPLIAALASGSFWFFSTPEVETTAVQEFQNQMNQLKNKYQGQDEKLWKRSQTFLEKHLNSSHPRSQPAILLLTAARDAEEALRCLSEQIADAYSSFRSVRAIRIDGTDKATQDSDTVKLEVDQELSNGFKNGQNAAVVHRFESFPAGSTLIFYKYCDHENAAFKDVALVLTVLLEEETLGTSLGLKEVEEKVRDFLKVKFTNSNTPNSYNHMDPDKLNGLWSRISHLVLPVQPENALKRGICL
Chain of Concanavalin-A (Canavalia ensiformis) (P02866 whole entry, looked up): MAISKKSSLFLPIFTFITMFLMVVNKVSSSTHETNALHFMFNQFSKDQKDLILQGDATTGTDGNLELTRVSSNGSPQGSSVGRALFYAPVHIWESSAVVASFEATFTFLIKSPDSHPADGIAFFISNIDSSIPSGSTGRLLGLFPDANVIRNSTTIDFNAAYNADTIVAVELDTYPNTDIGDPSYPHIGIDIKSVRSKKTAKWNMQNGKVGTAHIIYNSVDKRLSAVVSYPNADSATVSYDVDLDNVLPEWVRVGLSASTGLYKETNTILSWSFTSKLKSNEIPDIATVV
Chain of Left-right determination factor 2 (Homo sapiens) (O00292 whole entry, looked up): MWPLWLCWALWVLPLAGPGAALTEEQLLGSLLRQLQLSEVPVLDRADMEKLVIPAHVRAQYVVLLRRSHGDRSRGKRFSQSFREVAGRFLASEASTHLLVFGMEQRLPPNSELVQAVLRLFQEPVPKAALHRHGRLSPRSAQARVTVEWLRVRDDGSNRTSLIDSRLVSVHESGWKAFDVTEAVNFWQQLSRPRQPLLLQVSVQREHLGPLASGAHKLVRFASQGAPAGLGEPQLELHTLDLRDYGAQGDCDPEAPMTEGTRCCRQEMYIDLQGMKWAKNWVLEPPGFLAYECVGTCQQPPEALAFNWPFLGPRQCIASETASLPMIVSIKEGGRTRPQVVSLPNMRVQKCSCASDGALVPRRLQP
Chain of Alpha-bungarotoxin (Bungarus multicinctus) (P60615 whole entry, looked up): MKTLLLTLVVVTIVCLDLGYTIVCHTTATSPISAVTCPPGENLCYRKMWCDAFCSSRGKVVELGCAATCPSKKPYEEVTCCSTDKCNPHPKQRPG

As to `C=CC[C@@]1(C(=O)N2CCCCC2)N=C(c2ccc(OCCCO)cc2)O[C@@H]1c1ccccc1N=[N+]=[N-]`, the composite z-score in [1] came out at 1.46; in test [3], 0.227; in test [4] it was 1.27; in test [5] it was 0.613; in test [6] it was 0.0472; in test [7], 0.214. In addition, the composite z-score in test [8] is 1.54; in [9], 1.05; in test [10], 2.11; with Albumin (Bos taurus) it was 0.82; in test [12], 0.185; in test [13], 0.0497. In addition, the composite z-score was 0.443 in test [14]; 2.41 in [15]; -0.0724 in [16]; 1.29 in the test with Sam68 (KHDRBS1); -0.294 in test [17]; 1.04 in test [18]. Moreover, the z-score in [2] was -1.62. The composite Z-score in test [11] is -0.797 (inactive).

As for `CCCCC(=C=CC[C@@H](O)c1ccc(CO)o1)CCO`, the composite z-score is 0.378 in test [1]; 0.38 in test [3]; -0.111 in test [4]; -0.641 in [5]; -0.0462 in [6]; 0.365 in test [7]. Also, the composite z-score in test [8] is -0.158; in test [9] it was 0.148; in [10] it was -0.168; with Albumin (Bos taurus), -0.276; in [12], 0.0261; in [13], -0.044. In addition, the composite z-score in test [14] is 0.595; in [15], -0.0845; in [16] it was 0.24; in the test with Sam68 (KHDRBS1) it was 1.17; in test [17] it was 0.29; in [18], 0.119. In test [2], this compound came in with a z-score of -0.379. Moreover, the composite Z-score in test [11] was -0.35 (inactive).

As to `O=C1[C@@]23C=C(Br)[C@H](C[C@@H]2COC3)[C@]12CO2`, the composite z-score was -2.09 in test [1]; -1.16 in test [3]; -1.01 in test [4]; -1.25 in test [5]; 0.0388 in test [6]; -0.234 in [7]. The composite z-score was 0.0256 in [8]; -0.0722 in test [9]; -1.5 in test [10]; -0.742 with Albumin (Bos taurus); -0.0187 in test [12]; -0.0176 in test [13]. The composite z-score in [14] was -0.762; in test [15], 0.638; in test [16], -0.447; with Sam68 (KHDRBS1), -2.61; in test [17], -0.323; in test [18] it was -1.79. The same compound came in with a z-score in test [2] of -1.96. The composite Z-score in [11] was -0.222 (inactive).

`CC(C)[Si](C#CCCCC#N)(O[C@H](c1ccccc1)c1cn(Cc2cccc(Cl)c2)nn1)C(C)C`: the composite z-score was 1.31 in test [1]; 0.634 in [3]; -0.412 in test [4]; -0.745 in test [5]; -0.0977 in [6]; -0.0553 in test [7]. The composite z-score is -0.467 in test [8]; 0.423 in [9]; -0.0534 in test [10]; 0.588 with Albumin (Bos taurus); 0.0871 in test [12]; -0.11 in test [13]. In addition, the composite z-score was 0.442 in test [14]; 0.79 in [15]; -0.192 in test [16]; 1.3 in the test on Sam68 (KHDRBS1); 0.841 in test [17]; 0.0848 in test [18]. The same compound registered a z-score in [2] of -1.7. Also, the composite Z-score in test [11] is 1.02 (inactive).

On to `C[N+](C)(C)CCCCCCNC(=O)[C@H]1C[C@H]2C(=O)N[C@@H](Cc3ccccc3)C(=O)N2[C@H]1c1cccc(OCCO)c1`, for which the composite z-score in test [1] is 0.658; in [3], 0.642; in test [4] it was -0.96; in test [5] it was -1.03; in test [6], -0.184; in [7], -0.243. The composite z-score in test [8] was -0.234; in test [9], 0.944; in test [10], -0.049; in the test with Albumin (Bos taurus) it was -0.174; in test [12] it was -0.1; in [13] it was -0.107. Also, the composite z-score in test [14] is 0.638; in test [15] it was 2.1; in [16], 0.319; with Sam68 (KHDRBS1), 0.699; in [17] it was 1.01; in [18], 0.996. The z-score in [2] was 0.487. Further, the composite Z-score in test [11] was 0.35 (inactive).

Source of the values: PubChem BioAssay.
